The record followed here is PubChem BioAssay (NCI).

What all share (experiment): NCI-60 one-dose screen, 48 h (100 = growth as untreated, 0 = no growth, -100 = all killed)
Common to all, as to settings: 10 µM unless noted

The subject of test [1] is T-47D breast.
Test [2] deals with BT-549 breast.
In test [3] the test system is MDA-MB-435 melanoma.
Test [4] relates to SW-620 colon.
The test system of test [5] is MCF7 breast.
The test system of test [6] is HCT-116 colon.
Test [7] concerns HCC-2998 colon.
Test [8] concerns KM12 colon.

This is part of a sample that, as a whole, favours compounds with a hit. Of some 83,000 tested, about 20% had one in any assay.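 Single-dose data. Exposure time 48 hours. Values below 10 considered active.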 A number with no mark means an inactive call. Calls of active or inactive are those of the source.

For `C(#Cc1ccccc1C#Cc1ccccn1)c1ccc(OCCCCCCOc2ccc(C#Cc3ccccc3C#Cc3ccccn3)cc2)cc1`, the growth is 36.5% in test [1]; 39.6% in test [2]; 25.6% in test [3]; 62.6% in test [4]; 21.1% in test [5]; 38.4% in test [6]. Moreover, the growth is 58.8% in test [7] and 37.1% in test [8].

For `Oc1c(Cl)cc(Cl)c(Cl)c1Cc1c(O)c(Cl)cc(Cl)c1Cl`, the growth in test [1] is 33.8%; in test [2], 17.2%; in test [3], 10.4%; in test [4], 16.7%; in test [5], 10.3%; in test [6], 3.93% (active). The growth in test [7] was 7.48% (active); in test [8], 8.09% (active).

With `COc1ccc2nc(NC(=O)CN3CCn4c(nnc4C(F)(F)F)C3)sc2c1`, the growth in test [1] is 95%; in test [2], 96%; in test [3], 90%; in test [4], 94.5%; in test [5], 69.6%; in test [6] it was 99.4%. In addition, the growth is 103% in test [7] and 79.3% in test [8].

With `Nc1ccc2c(c1)C(=O)c1cc(Cl)c(Cl)cc1-2`, the growth was 91% in test [1]; 85.2% in test [2]; 102% in test [3]; 101% in test [4]; 69.2% in test [5]; 93.5% in test [6]. Besides, the growth in test [7] is 98%; in test [8], 92.8%.

As to `O=CN1N=C(c2ccc(Cl)cc2)CC1c1cccc(Nc2ccnc3cc(Cl)ccc23)c1` (configuration not stated), the growth in test [1] is 11.8%; in test [2] it was 7.26% (active); in test [3], 4.68% (active); in test [4] it was 27%; in test [5] it was 11.3%; in test [6], 7.72% (active). Also, the growth is 40.9% in test [7] and 19.8% in test [8].

Take `Cc1ccc2c(c1)C(=O)/C(=C\Nc1ccc(C(N)=O)cc1)C(O)O2` (configuration not stated): the growth in test [1] is 73.9%; in test [2], 82.4%; in test [3], 98.4%; in test [4], 93.2%; in test [5], 96.6%; in test [6], 93.5%. Further, the growth was 134% in test [7] and 88.2% in test [8].

Take `O=C(O)C1CCN(S(=O)(=O)c2ccc(-c3ccccc3)cc2)CC1`: the growth was 107% in test [1]; 109% in test [2]; 120% in test [3]; 98.2% in test [4]; 101% in test [5]; 112% in test [6]. In addition, the growth in test [7] is 93.6%; in test [8], 111%.

Turning to `COc1cc(/C=N/OC(=O)Nc2ccccc2)cc(OC)c1OC`, the growth in test [1] was 100%; in test [2] it was 105%; in test [3], 124%; in test [4], 108%; in test [5] it was 108%; in test [6], 94.3%. In addition, the growth is 106% in test [7] and 113% in test [8].

Take `CC[n+]1c(/C=C/c2ccc(N3CCCC3)cc2)cccc1/C=C/c1ccc(N2CCCC2)cc1`: the growth was -61% (active) in test [1]; -89.7% (active) in test [2]; -70.7% (active) in test [3]; -88.1% (active) in test [4]; -85.5% (active) in test [5]; -54.7% (active) in test [6]. Further, the figures for the growth in test [7] and in test [8] were -82.5% (active) and -81.5% (active), respectively.

Take `CCN(CC)c1ccc(C(=C2C=CC(=[N+](CC)Cc3cccc(S(=O)(=O)O)c3)C=C2)c2ccc(N(CC)Cc3cccc(S(=O)(=O)O)c3)cc2)cc1`: the growth in test [1] is 8.92% (active); in test [2], 46.6%; in test [3], 41.5%; in test [4], 22.9%; in test [5] it was 52.1%; in test [6], 3.12% (active). Further, the growth in test [7] was 21%; in test [8], 3.78% (active).

For the compound `COc1cc(C2CC(C3C(=O)N(C)C(=O)N(C)C3=O)=NN2c2cc(Cl)cc(Cl)c2)cc(OC)c1OC` (configuration not stated), the growth is 79.4% in test [1]; 99.2% in test [2]; 98% in test [3]; 94.7% in test [4]; 90.4% in test [5]; 87.3% in test [6]. Also, the results for the growth in test [7] and in test [8] were 87.7% and 91.8%, respectively.

For the compound `Cc1nn(-c2ccccc2)cc1/C=C1\SC(N2CCCCC2)=NC1=O`, the growth in test [1] was 82.4%; in test [2] it was 88.2%; in test [3], 92%; in test [4], 79.8%; in test [5], 55.8%; in test [6], 46.7%. Further, the growth in test [7] was 94.5%; in test [8] it was 103%.

Turning to `Nc1ccn(C2O[C@H](CO)[C@@H](O)[C@@H]2O)c(=O)n1` (some centres not stated), the growth in test [1] is 80.5%; in test [2], 81.2%; in test [3], 45.3%; in test [4], 45.9%; in test [5], 24%; in test [6] it was 32.4%. For the same compound, the growth in test [7] is 53.5%; in test [8], 58.1%.

Take `CCOc1cc(/C=C/C(=O)C(C(=O)/C=C/c2ccc(OC(=O)CNc3nc4ccccc4[nH]3)c(OCC)c2)C(=O)CNc2nc3ccccc3[nH]2)ccc1OC(=O)CNc1nc2ccccc2[nH]1`: the growth was 37.3% in test [1]; -31.3% (active) in test [2]; -37.6% (active) in test [3]; -71.4% (active) in test [4]; 0.893% (active) in test [5]; -61.3% (active) in test [6]. Moreover, the growth in test [7] was -41.5% (active); in test [8], -70.8% (active).
